# Laboratory results taken from PubChem BioAssay AID624296 (National Center for Advancing Translational Sciences (NCATS), 2012).
# Screen size: about 350,000 compounds; about 9,900 (2.8%) were called active. Inconclusive results (about 15%) are left out. This is one part of a sample in which actives are shown more often than they occur. Calls come from the whole dose curve; as a rule, active = well fitted activation curve with a large enough effect; inconclusive = small, poorly fitted or top-dose-only effect; inactive = no such curve, though single readings can be large or run the other way.
# Assay: A quantitative high throughput screen for small molecules that induce DNA re-replication in MCF 10a normal breast cells. For activity, positive = re-replication: % of control where 0% means no effect. Note: nearly all actives have a fitted effect of over 50% in size.
# Conditions: MCF 10A DNA re-replication, Hoechst nuclear intensity, 48 h; series mostly up to 46.1 µM; activity, positive = re-replication: at the top concentration
# Potency is the fitted concentration of half-maximal effect.
Compound,"activity, positive = re-replication",Potency
COc1cccc(-n2c(SCC(=O)NC3CCS(=O)(=O)C3)nc3ccccc3c2=O)c1 (stereo not drawn),-0.959% (inactive),–
CCc1ccc(C(=O)OCC(=O)Nc2cccc(S(=O)(=O)NC3=NCCCCC3)c2)cc1,-9.03% (inactive),–
COc1cc(O)c2c(=O)c3c(O)c(O)ccc3oc2c1OC,-33.2% (inactive),–
CCN(/N=C/c1ccccc1)c1cc(=O)n(C)c(=O)[nH]1,-8.5% (inactive),–
Cc1c(C(=O)Nc2cccc(S(=O)(=O)N3CCOCC3)c2)oc2ccccc12,4.39% (inactive),–
COc1ccc([C@H]2CC(=O)C=C(c3ccc(CO)cc3)C2)cc1,1% (inactive),–
O=C(c1ccc(Cl)c(S(=O)(=O)N2CCCCCC2)c1)N1CCN(c2ccc(O)cc2)CC1,13.3% (inactive),–
COc1cccc(C=CC(=O)C=CC=Cc2ccccc2)c1,–,16.4 µM (active)
O=C(OCc1ccc(Br)cc1)c1cccc(-c2nnc(-c3ccccc3)o2)c1,4% (inactive),–
COc1ccc2c(c1OC)C(=O)OC2Nc1nc(-c2ccccc2)cs1 (stereo not drawn),–,4.61 µM (active)
COc1ccc(OC)c(CN2CCN(C(=O)CNC(=O)c3cc(C)cc(C)c3)CC2)c1,15% (inactive),–
CCCCN1CC(CO)Oc2cccc(F)c2S1(=O)=O (stereo not drawn),-9.57% (inactive),–
COc1cc(C(=O)OCc2cc(=O)n3ccsc3n2)ccc1OC(C)C,1.85% (inactive),–
COc1ccc(/C(C)=N/NC(=O)CCC(=O)Nc2ccc(Cl)cc2Cl)c(OC)c1,-1.1% (inactive),–
CCCCn1c(=S)[nH]c2ccccc2c1=O,10.2% (inactive),–
O=C(COC(=O)c1ccc2c(c1)OCCO2)NCc1ccccc1,-0.36% (inactive),–
COc1ccc(OC)c(C(=O)c2ccc(Cl)cc2)c1,-1.75% (inactive),–
N#Cc1ccccc1S(=O)(=O)N1CCN(Cc2c(O)ccc3ccccc23)CC1,0.162% (inactive),–
CCOC(=O)CSc1nnc(NC(=O)c2cccc(S(=O)(=O)N3CCCC3)c2)s1,1.71% (inactive),–
COc1ccc(S(=O)(=O)N2CCOCC2)cc1NC(=O)CC1CC2CCC1C2 (stereo not drawn),-6.11% (inactive),–
Cc1ccc(OCC(=O)Nc2ccc(NC(=O)c3cccs3)cc2)c(C)c1,–,20.6 µM (active)
CCC(CO)Oc1cc(NC(=O)c2ccc(Cl)cc2)c2ncn(C(C)C)c2c1 (stereo not drawn),0.301% (inactive),–
COc1ccc(C(=O)Nc2ccc(C3(C#N)CCCC3)cc2)cc1OC,–,20.6 µM (active)
CC(C)(C)c1ccc(/C=C/C(=O)Nc2ncccn2)cc1,5.09% (inactive),–

Compound,"activity, positive = re-replication",Potency
CC(=O)n1cc([C@H]2C=C(C(=O)N3CCOCC3)O[C@@H](OCc3ccc(CO)cc3)C2)c2ccccc21,-18.7% (inactive),–
CSc1ncccc1C(=O)Nc1cccc(S(=O)(=O)N2CCOCC2)c1,7.68% (inactive),–
COc1ccc(C(C[N+](=O)[O-])n2nc(C)cc2C)cc1 (stereo not drawn),–,13 µM (active)
O=C(Nc1cccnc1)c1ccc(Cl)cc1[N+](=O)[O-],19.5% (inactive),–
Cc1ccc(C)c(S(=O)(=O)N2CCN(c3ncnc4sccc34)CC2)c1,–,18.4 µM (active)
O=c1oc2ccccc2cc1-c1cn(-c2ccccc2)c(=S)[nH]1,–,5.8 µM (active)
Cn1nccc1CNC(=O)c1ccnn1C,2.28% (inactive),–
O=C(CN1CCN(C2CCS(=O)(=O)C2)CC1)N1N=C(c2ccc(Cl)cc2)CC1c1ccco1 (stereo not drawn),4.31% (inactive),–
Cc1ccc(S(=O)(=O)N2CCN(C(=O)c3cc(S(=O)(=O)N4CCOCC4)ccc3F)CC2)cc1,9.74% (inactive),–
O=C(Cn1cc(/C=N/NC(=O)c2cccc(C(F)(F)F)c2)c2ccccc21)Nc1ccc(F)cc1,–,20.6 µM (active)
CCCN(CC(=O)Nc1ccccc1C)C(=O)c1cc(=O)[nH]c2ccccc12,10.5% (inactive),–
Cc1ccc(-c2cc(C(=O)Nc3nn[nH]n3)c3ccccc3n2)c(C)c1,-0.175% (inactive),–
O=C(C(Cl)Cl)N1CCN(c2ccccn2)CC1,-1.55% (inactive),–
COc1cc(OC)c(S(=O)(=O)Nc2ccccc2C(=O)O)cc1S(=O)(=O)Nc1ccccc1C(=O)O,2.07% (inactive),–
COc1ccccc1C(=O)NCC(=O)OCC(=O)NNC(=O)c1ccc(Br)cc1,-1.96% (inactive),–
O=C(NCCC1CCCCN1S(=O)(=O)c1cccs1)C(=O)Nc1ccc(F)cc1F (stereo not drawn),–,11.6 µM (active)
CCCn1c(=NC(C)=O)c(C(=O)OCC)cc2c(=O)n3ccccc3nc21,-5.83% (inactive),–
O=C1C=C(c2ccnc3cc(Cl)ccc23)C[C@@H](c2ccc3c(c2)OCO3)C1,-2.45% (inactive),–
CCc1noc(C)c1C(=O)Nc1nc2ccc(OC)cc2s1,-2.02% (inactive),–
CC(=O)NC1=NN(C(C)=O)C(C)(c2ccc(C)cc2)S1 (stereo not drawn),0.0102% (inactive),–
CCN(CC)C(=O)[C@H]1CC(CC(=O)NCc2ccco2)C(=O)N2CCc3c([nH]c4ccccc34)[C@]12C (stereo partly drawn),2.25% (inactive),–
O=C(c1cccnc1)N(Cc1ccccc1)C(=O)c1cccnc1,-18.6% (inactive),–
Cc1cc(C)c[n+](-c2nc3ccccc3nc2[N-]S(=O)(=O)c2cccs2)c1,-2.95% (inactive),–
CC(C)(C)Cc1nnc(NC(=O)c2cc(-c3ccccc3)nc3ccccc23)s1,19.2% (inactive),–
